Results from PubChem BioAssay (Tox21).
Values joined by “and” are separate entries in the source; they are usually repeats but may differ in a detail not shown here. Equal entries are not always repeated. Unmarked numbers belong to inactive results. Inconclusive results are not listed. A call without a number means that no potency is given here. Active and inactive are the calls of the source. Unless noted, calls follow the shape of the dose curve; as a rule, active = well fitted curve in the direction sought with a large enough effect in the repeat runs; inconclusive = weak or mixed curves; inactive = no such curve, though single readings can be large; an effect the other way counts as inactive or inconclusive.

Legend:
[1] = Caspase-3/7 induction in CHO-K1 cells by small molecules, qHTS cell viability counter screen (AID 1346979); also: nearly all actives have a fitted effect of over 35% in size; also: potency is read from the fitted curve at half-maximal effect
Method in brief: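 To flag cytotoxic compounds, treated CHO-K1 wild-type cells were given CellTiter-Fluor at 16hr and read fluorescently after 1hr at 37C; the caspase-3/7 luminescence was measured in these same wells.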

[2] = Caspase-3/7 induction in CHO-K1 cells by small molecules, qHTS assay (AID 1346980); also: nearly all actives have a fitted effect of over 15% in size
Method in brief: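 Wild-type CHO-K1 cells exposed to compounds for 17hr at 37 C, 5% CO2. Caspase-3/7 activity then measured by Caspase-Glo 3/7 luminescence after 30min at room temperature.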

[3] = Caspase-3/7 induction in HepG2 cells by small molecules, qHTS cell viability counter screen (AID 1346981); also: nearly all actives have a fitted effect of over 30% in size; also: potency is read from the fitted curve at half-maximal effect
Method in brief: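 Wild-type HepG2 cells, 2,000/well, settled 5 hr at 37 C, 5% CO2 before compound addition. Viability read by CellTiter-Fluor fluorescence, reagent added after 16 hr compound exposure, then 1 hr at 37C, in the same wells as the caspase read.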

[4] = target: Nuclear receptor subfamily 1 group I member 2 (Homo sapiens) (UniProt O75469); test: Human pregnane X receptor (PXR) small molecule agonists, qHTS assay (AID 1346982); also: nearly all actives have a fitted effect of over 35% in size; also: potency is read from the fitted curve at half-maximal effect
Method in brief: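 PXR-Luc HepG2 reporter cells (CYP3A4-driven luciferase) in 5% charcoal-stripped FBS medium, plated 5 h before compound addition, then treated 24 h at 37C. Luciferase read by ONE-Glo luminescence after 30 min at room temperature.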

[5] = target: Acetylcholinesterase (Homo sapiens) (UniProt P22303); test: Acetylcholinesterase (AChE) small molecule antagonists: colormetric cell-based qHTS assay (AID 1347395; calls by dose curve; also: nearly all actives have a fitted effect of over 30% in size; also: potency is read from the fitted curve at half-maximal effect)
Method in brief: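 Neuroblastoma line SH-SY5Y supplied the enzyme; cells were preincubated with compound for 30 min at 37 C and 5% CO2. Acetylthiocholine with DTNB was then added for 90 min at 37 C, and thiocholine was measured by colour.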

[6] = target: Acetylcholinesterase (Homo sapiens) (UniProt P22303); test: Acetylcholinesterase (AChE) small molecule antagonists: enzyme-based qHTS assay (AID 1347397; calls by dose curve; also: nearly all actives have a fitted effect of over 55% in size; also: potency is read from the fitted curve at half-maximal effect); conditions: Potency: AChE enzyme activity inhibition
Method in brief: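 Recombinant human AChE (50 mU/mL) preincubated with compound 30 min at room temperature; acetylthiocholine plus DTNB then added, and thiocholine formation read colorimetrically after 10 min at room temperature. DMSO served as vehicle control.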

[7] = target: Acetylcholinesterase (Homo sapiens) (UniProt P22303); test: Acetylcholinesterase (AChE) small molecule antagonists: fluorescence cell-based qHTS assay (AID 1347398; calls by dose curve; also: nearly all actives have a fitted effect of over 50% in size); conditions: Potency: AChE activity
Method in brief: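 SH-SY5Y cells (2000/well), attached overnight, incubated with compound 30 min at 37 C. Acetylthiocholine plus Thiolite Green then added for 40 min at room temperature. Thiocholine fluorescence (Ex/Em 490/520 nm) reports cellular AChE activity.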

[8] = target: Acetylcholinesterase (Homo sapiens) (UniProt P22303); test: Acetylcholinesterase (AChE) small molecule antagonists: enzyme-based qHTS assay with human liver microsomes (AID 1347399; calls by dose curve; also: nearly all actives have a fitted effect of over 60% in size); conditions: Potency: qHTS inhibition
Method in brief: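 Recombinant human AChE (50 mU/mL in the enzyme mix) and human liver microsomes (0.25 mg/mL final) were preincubated with compound and NADPH (0.25 mg/mL final) for 30 min at 37 C. Acetylthiocholine/DTNB was then added; thiocholine was read colorimetrically after 10 min at room temperature.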

[9] = target: Cytochrome P450 2D6 (Homo sapiens) (UniProt P10635); test: Cytochrome P450 Family 2 Subfamily D Member 6 (CYP2D6) small molecule antagonists: luciferase reporter qHTS assay (AID 1671196); also: nearly all actives have a fitted effect of over 50% in size; also: potency is read from the fitted curve at half-maximal effect
Method in brief: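 Cell-free P450-Glo system: CYP2D6 with proluciferin substrate was pre-incubated with compound for 10 min, then reacted with NADPH regeneration for 1 h at room temperature. Luciferin product was detected after 20 min, and data were reported as relative luminescence units.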

[10] = target: Cytochrome P450 2C19 (Homo sapiens) (UniProt P33261); test: Cytochrome P450 Family 2 Subfamily C Member 19 (CYP2C19) small molecule antagonists: luciferase reporter qHTS assay (AID 1671197); also: nearly all actives have a fitted effect of over 65% in size; also: potency is read from the fitted curve at half-maximal effect
Method in brief: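 CYP2C19 P450-Glo, 1536-well qHTS. Cpd + enzyme/proluciferin substrate 10 min RT; + NADPH regen, 37C 1 h; stop with luciferin detection reagent, 20 min RT, luminescence (RLU). Pos ctrl ketoconazole.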

[11] = target: Cytochrome P450 2C9 (Homo sapiens) (UniProt P11712); test: Cytochrome P450 Family 2 Subfamily C Member 9 (CYP2C9) small molecule antagonists: luciferase reporter qHTS assay (AID 1671198); also: nearly all actives have a fitted effect of over 50% in size; also: potency is read from the fitted curve at half-maximal effect
Method in brief: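 P450-Glo proluciferin substrate with CYP2C9 enzyme; 10 min RT preincubation, then NADPH regeneration 1 h at 37C; luciferin detection reagent 20 min RT, luminescence in relative luminescence units.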

[12] = target: Cytochrome P450 1A2 (Homo sapiens) (UniProt P05177); test: Cytochrome P450 Family 1 Subfamily A Member 2 (CYP1A2) small molecule antagonists: luciferase reporter qHTS assay (AID 1671199); also: nearly all actives have a fitted effect of over 50% in size; also: potency is read from the fitted curve at half-maximal effect
Method in brief: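 P450-Glo CYP1A2 enzyme–proluciferin substrate mix with compound 10 min at room temperature, then NADPH regeneration 1 h at room temperature. Luciferin detection reagent added, luminescence read after 20 min; furafylline positive control.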

[13] = target: Voltage-gated inwardly rectifying potassium channel KCNH2 (Homo sapiens) (UniProt Q12809); test: Human Ether-a-go-go-Related Gene (hERG) channel small molecule antagonists: fluorescence cell-based qHTS assay (AID 1671200); also: nearly all actives have a fitted effect of over 50% in size; also: potency is read from the fitted curve at half-maximal effect
Method in brief: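 Measured: Tl+ flux via fluorescence (480/540 nm) in hERG-expressing U2OS cells after 1 h dye loading at room temperature.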

[14] = target: Cytochrome P450 3A4 (Homo sapiens) (UniProt P08684); test: Cytochrome P450 Family 3 Subfamily A Member 4 (CYP3A4) small molecule antagonists: luciferase reporter qHTS assay (AID 1671201); also: nearly all actives have a fitted effect of over 50% in size; also: potency is read from the fitted curve at half-maximal effect
Method in brief: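 Setup: enzyme-substrate mix, compound pin transfer, 10 min RT. Reaction: NADPH regeneration solution, 1 h RT. Readout: detection reagent stops turnover, luminescence measured after 20 min, expressed in relative luminescence units.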

[15] = Caspase-3/7 induction in HepG2 cells by small molecules, qHTS assay (AID 1346978); also: nearly all actives have a fitted effect of over 15% in size
Method in brief: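 Wild-type HepG2 cells, 2,000/well, settled 5 hr at 37 C and 5% CO2, then compound-treated for 17 hr; caspase-3/7 activity read by luminescent Caspase-Glo 3/7 after 30 min at room temperature.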

[16] = target: Nuclear receptor subfamily 1 group I member 2 (Rattus norvegicus) (UniProt Q9R1A7); test: Rat pregnane X receptor (rPXR) activation by small molecules, qHTS assay (AID 1346983); conditions: rPXR luciferase reporter cells, One-Glo luminescence, 24 h; max activation: hits give high values; also: nearly all actives have a fitted effect of over 20% in size
Method in brief: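 Cell-based rPXR activation assay: rPXR cells, 2,000 per well, rested 5hr at 37 C, then exposed to compounds in DMSO for 24 hr at 37 C. Luciferase activity read by One-Glo luminescence after 30 min at room temperature.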

Sequence of Cytochrome P450 2C9 (Homo sapiens) (P11712 whole entry, looked up): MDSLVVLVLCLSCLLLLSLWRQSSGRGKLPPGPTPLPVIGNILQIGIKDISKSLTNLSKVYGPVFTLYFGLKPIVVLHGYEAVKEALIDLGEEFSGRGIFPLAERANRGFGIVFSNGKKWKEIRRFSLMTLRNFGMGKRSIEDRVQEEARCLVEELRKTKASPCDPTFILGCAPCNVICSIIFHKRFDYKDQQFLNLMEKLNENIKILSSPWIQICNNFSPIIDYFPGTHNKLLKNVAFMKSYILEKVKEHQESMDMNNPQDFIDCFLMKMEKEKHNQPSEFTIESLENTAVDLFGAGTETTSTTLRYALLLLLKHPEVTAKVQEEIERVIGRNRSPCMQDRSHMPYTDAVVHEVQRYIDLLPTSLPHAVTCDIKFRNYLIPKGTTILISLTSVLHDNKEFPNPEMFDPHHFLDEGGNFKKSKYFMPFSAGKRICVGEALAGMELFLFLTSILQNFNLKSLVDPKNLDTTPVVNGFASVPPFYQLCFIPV
Sequence of Cytochrome P450 1A2 (Homo sapiens) (P05177 whole entry, looked up): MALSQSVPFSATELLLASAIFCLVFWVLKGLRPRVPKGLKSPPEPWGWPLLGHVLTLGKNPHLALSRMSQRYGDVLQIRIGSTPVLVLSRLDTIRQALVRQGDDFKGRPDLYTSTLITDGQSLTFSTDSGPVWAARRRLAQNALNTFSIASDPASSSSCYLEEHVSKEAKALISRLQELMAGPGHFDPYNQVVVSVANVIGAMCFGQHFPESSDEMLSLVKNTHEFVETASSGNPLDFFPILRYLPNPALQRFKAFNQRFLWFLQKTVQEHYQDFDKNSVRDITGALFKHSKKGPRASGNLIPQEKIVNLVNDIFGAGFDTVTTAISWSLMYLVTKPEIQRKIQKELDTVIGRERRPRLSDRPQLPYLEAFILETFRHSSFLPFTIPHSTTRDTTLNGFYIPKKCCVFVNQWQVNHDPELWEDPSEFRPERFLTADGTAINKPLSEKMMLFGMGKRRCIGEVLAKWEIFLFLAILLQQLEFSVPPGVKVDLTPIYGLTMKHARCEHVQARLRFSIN
Sequence of Nuclear receptor subfamily 1 group I member 2 (Homo sapiens) (O75469 whole entry, looked up): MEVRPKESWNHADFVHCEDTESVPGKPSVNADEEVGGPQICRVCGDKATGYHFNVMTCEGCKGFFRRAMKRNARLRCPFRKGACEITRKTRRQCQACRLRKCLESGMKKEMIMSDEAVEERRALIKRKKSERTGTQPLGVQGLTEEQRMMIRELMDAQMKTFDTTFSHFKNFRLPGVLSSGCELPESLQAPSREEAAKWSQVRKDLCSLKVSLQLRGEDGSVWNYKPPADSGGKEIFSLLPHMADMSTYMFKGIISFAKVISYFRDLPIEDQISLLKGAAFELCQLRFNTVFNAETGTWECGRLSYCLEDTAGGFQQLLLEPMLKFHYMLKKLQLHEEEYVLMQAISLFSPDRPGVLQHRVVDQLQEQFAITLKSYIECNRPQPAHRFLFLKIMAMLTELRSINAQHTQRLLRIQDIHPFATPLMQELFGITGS
Sequence of Voltage-gated inwardly rectifying potassium channel KCNH2 (Homo sapiens) (Q12809 whole entry, looked up): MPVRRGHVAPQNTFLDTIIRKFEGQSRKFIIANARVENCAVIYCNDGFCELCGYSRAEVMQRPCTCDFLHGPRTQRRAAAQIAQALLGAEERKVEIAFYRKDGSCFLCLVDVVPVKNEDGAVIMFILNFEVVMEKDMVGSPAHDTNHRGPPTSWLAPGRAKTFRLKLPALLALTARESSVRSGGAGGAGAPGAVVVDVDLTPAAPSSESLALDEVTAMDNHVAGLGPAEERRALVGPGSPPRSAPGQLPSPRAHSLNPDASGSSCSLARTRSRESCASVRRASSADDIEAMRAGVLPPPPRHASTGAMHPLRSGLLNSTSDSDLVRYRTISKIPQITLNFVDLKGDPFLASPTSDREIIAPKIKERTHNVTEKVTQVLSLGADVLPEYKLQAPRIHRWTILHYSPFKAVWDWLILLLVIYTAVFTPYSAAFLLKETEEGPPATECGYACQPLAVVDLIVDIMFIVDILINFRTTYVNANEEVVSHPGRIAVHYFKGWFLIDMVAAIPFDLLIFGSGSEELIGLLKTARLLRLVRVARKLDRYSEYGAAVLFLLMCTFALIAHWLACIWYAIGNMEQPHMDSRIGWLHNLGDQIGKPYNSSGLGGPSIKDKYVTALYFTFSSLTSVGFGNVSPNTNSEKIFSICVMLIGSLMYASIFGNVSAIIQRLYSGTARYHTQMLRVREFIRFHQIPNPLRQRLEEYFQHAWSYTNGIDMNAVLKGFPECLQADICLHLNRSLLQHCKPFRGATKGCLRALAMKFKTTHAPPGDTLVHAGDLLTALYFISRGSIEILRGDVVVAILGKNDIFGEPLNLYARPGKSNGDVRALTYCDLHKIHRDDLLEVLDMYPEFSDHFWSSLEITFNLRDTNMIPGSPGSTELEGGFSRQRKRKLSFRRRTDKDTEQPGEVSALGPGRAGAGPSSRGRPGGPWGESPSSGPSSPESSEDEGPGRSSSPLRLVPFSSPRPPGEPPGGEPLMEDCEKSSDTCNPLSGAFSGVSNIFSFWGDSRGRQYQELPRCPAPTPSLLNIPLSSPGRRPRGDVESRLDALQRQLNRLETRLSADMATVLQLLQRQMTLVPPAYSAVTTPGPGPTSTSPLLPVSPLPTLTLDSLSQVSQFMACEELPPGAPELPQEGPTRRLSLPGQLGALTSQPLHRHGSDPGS
Sequence of Cytochrome P450 3A4 (Homo sapiens) (P08684 whole entry, looked up): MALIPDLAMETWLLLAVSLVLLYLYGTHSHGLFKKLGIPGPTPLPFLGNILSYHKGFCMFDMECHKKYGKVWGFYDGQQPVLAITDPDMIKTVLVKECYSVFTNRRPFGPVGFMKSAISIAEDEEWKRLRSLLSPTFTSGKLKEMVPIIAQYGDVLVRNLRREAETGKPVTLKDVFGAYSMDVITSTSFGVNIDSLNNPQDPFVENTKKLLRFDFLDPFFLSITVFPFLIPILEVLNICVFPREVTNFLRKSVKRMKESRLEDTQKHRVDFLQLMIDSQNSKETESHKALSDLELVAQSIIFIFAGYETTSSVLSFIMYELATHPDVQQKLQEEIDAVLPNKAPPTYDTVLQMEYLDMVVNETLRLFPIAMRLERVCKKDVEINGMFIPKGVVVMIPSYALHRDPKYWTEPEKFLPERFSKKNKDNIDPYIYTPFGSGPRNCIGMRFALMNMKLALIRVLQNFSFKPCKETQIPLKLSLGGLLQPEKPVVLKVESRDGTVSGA
Sequence of Cytochrome P450 2C19 (Homo sapiens) (P33261 whole entry, looked up): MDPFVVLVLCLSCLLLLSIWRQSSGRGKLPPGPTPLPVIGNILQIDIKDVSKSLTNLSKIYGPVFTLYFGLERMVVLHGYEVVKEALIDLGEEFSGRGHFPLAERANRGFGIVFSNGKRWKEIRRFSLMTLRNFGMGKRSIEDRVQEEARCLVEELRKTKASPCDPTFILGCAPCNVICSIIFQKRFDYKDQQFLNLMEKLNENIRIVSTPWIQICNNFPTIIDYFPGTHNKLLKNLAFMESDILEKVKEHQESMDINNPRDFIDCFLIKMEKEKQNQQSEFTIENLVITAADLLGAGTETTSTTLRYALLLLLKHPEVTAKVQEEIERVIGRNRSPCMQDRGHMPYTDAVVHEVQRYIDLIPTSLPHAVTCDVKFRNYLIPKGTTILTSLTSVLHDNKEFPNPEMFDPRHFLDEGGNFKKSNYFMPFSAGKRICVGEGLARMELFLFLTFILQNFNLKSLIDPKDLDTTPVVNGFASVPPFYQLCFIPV
Sequence of Cytochrome P450 2D6 (Homo sapiens) (P10635 whole entry, looked up): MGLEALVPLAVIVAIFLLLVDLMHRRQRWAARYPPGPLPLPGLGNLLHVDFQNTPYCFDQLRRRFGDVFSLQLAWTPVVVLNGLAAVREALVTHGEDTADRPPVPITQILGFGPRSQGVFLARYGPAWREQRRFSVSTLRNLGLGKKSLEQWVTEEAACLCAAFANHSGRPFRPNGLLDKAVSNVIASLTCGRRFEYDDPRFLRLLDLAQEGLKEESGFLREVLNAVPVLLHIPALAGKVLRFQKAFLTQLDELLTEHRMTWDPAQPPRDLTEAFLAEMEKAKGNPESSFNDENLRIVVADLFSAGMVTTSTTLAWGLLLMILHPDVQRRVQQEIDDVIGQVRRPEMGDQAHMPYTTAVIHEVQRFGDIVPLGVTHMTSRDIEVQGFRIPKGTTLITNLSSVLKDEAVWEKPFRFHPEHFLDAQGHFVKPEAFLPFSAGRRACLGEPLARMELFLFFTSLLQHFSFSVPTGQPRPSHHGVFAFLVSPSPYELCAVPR
Sequence of Acetylcholinesterase (Homo sapiens) (P22303 whole entry, looked up): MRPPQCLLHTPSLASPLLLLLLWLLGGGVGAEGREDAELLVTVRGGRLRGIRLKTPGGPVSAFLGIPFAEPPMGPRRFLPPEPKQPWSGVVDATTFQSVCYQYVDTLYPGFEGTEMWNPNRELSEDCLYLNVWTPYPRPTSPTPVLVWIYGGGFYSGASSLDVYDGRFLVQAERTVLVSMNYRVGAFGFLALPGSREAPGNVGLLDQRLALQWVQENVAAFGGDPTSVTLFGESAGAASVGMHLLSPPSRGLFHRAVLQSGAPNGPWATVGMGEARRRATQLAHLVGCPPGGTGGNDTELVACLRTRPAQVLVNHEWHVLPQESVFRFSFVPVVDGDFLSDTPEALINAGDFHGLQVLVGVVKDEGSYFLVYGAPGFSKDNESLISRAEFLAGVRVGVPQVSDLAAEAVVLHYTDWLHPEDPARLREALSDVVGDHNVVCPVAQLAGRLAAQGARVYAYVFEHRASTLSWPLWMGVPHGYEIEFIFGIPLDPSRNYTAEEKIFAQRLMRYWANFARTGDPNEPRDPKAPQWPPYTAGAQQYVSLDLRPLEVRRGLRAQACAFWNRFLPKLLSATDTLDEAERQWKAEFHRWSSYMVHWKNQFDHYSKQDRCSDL

Compound | Potency [1] | Potency [2] | Potency [3] | Potency [4] | Potency [5] | Potency [6] | Potency [7] | Potency [8] | Potency [9] | Potency [10] | Potency [11] | Potency [12] | Potency [13] | Potency [14] | Potency [15] | max activation [16]
Cc1cc(N=Nc2ccccc2C)ccc1N | 30.6 µM (active) and 61.1 µM (active) | inactive | 3.86 µM (active) and 686 nM (active) | 24.3 µM (active) and 30.6 µM (active) | inactive | inactive | inactive | inactive | 63.3 µM (active) | 5.64 µM (active) and 8.94 µM (active) | 5.03 µM (active) and 5.64 µM (active) | 1.26 µM (active) and 2 µM (active) | inactive | 1.59 µM (active) and 7.1 µM (active) | – | –
CC(=O)OC1(c2ccccc2)CCN(CCc2ccccc2)CC1 | inactive | inactive | inactive | 11.1 µM (active) | inactive | inactive | inactive | inactive | 0.727 µM (active) | 40.9 µM (active) | – | inactive | 25.1 µM (active) | inactive | – | –
Cn1[nH]nnc1=S | inactive | inactive | inactive | inactive | inactive | inactive | inactive | inactive | inactive | 56.4 µM (active) | 71 µM (active) | – | inactive | inactive | – | –
ClC1=C(Cl)C2(Cl)C3C(Cl)C=CC3C1(Cl)C2(Cl)Cl (centres undefined) | – | – | inactive | – | inactive | – | inactive | inactive | inactive | 8.98 µM (active) and 20 µM (active) | 35.6 µM (active) | – | 21.9 µM (active) | 5.05 µM (active) and 11.2 µM (active) | inactive | –
CCOc1cc(C(C)(C)C)ccc1C1COC(c2c(F)cccc2F)=N1 (centres undefined) | – | inactive | inactive | 37.1 µM (active) | inactive | – | inactive | inactive | 5.43 µM (active) | 3.42 µM (active) | 12.2 µM (active) | 24.2 µM (active) | 13.3 µM (active) | 68.3 nM (active) | – | –
CC(C)(C)C(O)/C(=C\c1ccc(Cl)cc1Cl)n1cncn1 (centres undefined) | 37.1 µM (active) | inactive | 83 µM (active) | 41.6 µM (active) | – | inactive | – | inactive | 34.2 µM (active) | 0.0342 µM (active) | – | – | – | – | – | –
O=c1[nH]c2ccccc2n1CCCN1CCC(n2c(=O)[nH]c3cc(Cl)ccc32)CC1 | – | inactive | – | – | – | – | – | – | – | – | – | – | – | – | – | -1.24%
c1cc[c]([Sb]([c]2ccccc2)[c]2ccccc2)cc1 | 68.6 µM (active) | – | inactive | 54.5 µM (active) | inactive | inactive | inactive | inactive | inactive | 17.8 µM (active) | 17.8 µM (active) | – | – | – | – | –
Cc1ccc(OP(=O)(Oc2ccccc2)Oc2ccccc2)cc1 | inactive | inactive | – | 13.9 µM (active) | 20.3 µM (active) | 20.3 µM (active) | – | – | inactive | 3.22 µM (active) | 6.42 µM (active) | 11.4 µM (active) | 24.9 µM (active) | – | – | –
NC(=O)CCl | – | inactive | inactive | inactive | inactive | inactive | inactive | inactive | inactive | inactive | inactive | inactive | inactive | – | – | –
